The panel holds about 83,000 compounds, 20% with a hit somewhere; the sample as a whole holds those more often.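 For each line, cells grew in 96-well plates with the test compound present at a single concentration for 48 hours.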 Unmarked numbers belong to inactive results. Calls of active or inactive are those of the source. Rule for the calls: active = growth percent below 10; inactive = the rest.
System: PC-3 prostate
Test: NCI-60 one-dose screen, 48 h (100 = growth as untreated, 0 = no growth, -100 = all killed)
Conditions: 10 µM unless noted

SMILES	growth
COc1ccc(/C=C/C(c2cc(OC)c(OC)c(OC)c2)n2cncn2)cc1O (centres undefined)	23.5%
COc1ccc(-c2cn(Cc3cc4ccccc4s3)nn2)cc1OCCN1CCCCC1	68.4%
COc1ccc(-c2nc3c(c(-c4ccc(Cl)cc4)nn3-c3ccccc3)c(-c3ccccc3)c2C#N)cc1	91.3%
COc1ccc2c(c1)CC[C@@H]1[C@@H]2CC[C@]2(C)C3C(=CC(COC(C)=O)C4C(=O)N(c5ccc(Cl)cc5)C(=O)C43)C[C@@H]12 (some centres undefined)	82%
COc1cc(/C=C/C(=O)N2CCN(C(=O)c3cc(OC)c(OC)c(OC)c3)CC2)ccc1OCCCOc1cc2c(cc1OC)C(=O)N1CCC[C@H]1C=N2	-43% (active)
CSc1nc2ccc(C)cc2cc1/C=C1/C=C(c2ccccc2)NC1=O	68.4%
Cc1ccc2c(c1)sc1nc(-c3c[nH]c4ccccc34)c(Nc3ccccc3)n12	90.4%
N=C(N)c1ccc(-c2ccc(-c3ccccc3)o2)o1	30.4%
CN1C(=O)N2CN3CCCN(C3)CN3C(=S)NC1C23 (centres undefined)	98.4%
Clc1ccc(-c2cc(-c3ccccc3)nc(N3CCN(CCCNc4ccnc5cc(Cl)ccc45)CC3)n2)cc1	43.1%
COc1cc(/C=C/c2cc(/C=C/c3ccc(O)c(OC)c3)n(C(=O)Nc3ccc(Cl)cc3)n2)ccc1O	4.24% (active)
N#Cc1c(-c2ccccc2)nc2c(c(-c3ccc(Cl)cc3)nn2-c2ccccc2)c1-c1ccc([N+](=O)[O-])cc1	88.7%
COc1ccc(Oc2ccc(/C=C/C(=O)c3cc4ccccc4oc3=O)cc2)cc1	75.3%
O=[N+]([O-])c1c(O)c(Cl)cc(Cl)c1Cl	88%
O=S(O)c1cc(Cl)cc(Cl)c1OCc1ccccc1	84.5%
Cc1oc(-c2ccc(Cl)cc2)nc1C1=NN(C(=O)c2ccncc2)C(c2ccccc2)C1 (centres undefined)	83.7%
CS(=O)(=O)c1ccc(-c2nc3ccccc3n2CC(=O)N/N=C/c2ccccc2)cc1	96.9%
CCCn1c(=S)sc2c(NNC(C)=O)nc(C)nc21	90.3%
N#CSc1c[nH]c2ccc(/C=C/C(=O)/C=C(O)/C=C/c3ccc4[nH]cc(SC#N)c4c3)cc12	12%
Fc1cccc(-c2nc(-c3c[nH]c4ncccc34)cs2)c1	59.6% [100 µM]

SMILES	growth
COc1ccc(Oc2ccc(/C=C/C(=O)c3ccc(OC)c(OC)c3)cc2)cc1	81.6%
CCCCn1c(NC(C)=O)c(S(=O)(=O)c2ccccc2)c2nc3ccccc3nc21	96%
COc1cc(O)c2c(=O)c3c(CC=C(C)C)cc(OC)c(O)c3oc2c1	73.9%
CC12OC(CC(O)C1O)n1c3ccccc3c3c4c(c5c6ccccc6n2c5c31)C(=O)N(CCN1CCCC1)C4=O (centres undefined)	20.8%
C=C1CC[C@@H]2C(C)(C)[C@H](O)CC[C@@]2(C)[C@@H]1COc1ccc2ccc(=O)oc2c1	25.2%
COc1c2c(cc3c1C(=O)N[C@@H]1[C@@H](O)[C@@H](O)[C@H](O)C[C@@H]31)OCCO2	97.7%
C=C1C(=O)O[C@H]2[C@H]1CC/C(COC(=O)NCc1ccc(Cn3c(=O)sn(-c4ccccc4)c3=O)cc1)=C\CC[C@@]1(C)O[C@@H]21	64%
Cc1nc2sc(C(=O)Nc3ccccn3)c(N)c2cc1C(C)O (centres undefined)	72.7%
c1cc(OCCN2CCCC2)ccc1CNc1ccc2nc(CCC3CCCCC3)[nH]c2c1	52%
Cc1nc([P+](c2ccccc2)(c2ccccc2)c2ccccc2)c(N2CCCCC2)o1	15.3%
COc1cc(/C=N/NC(=O)c2ccc(-n3cc(-c4ccccc4)nn3)cc2)cc(OC)c1OC	47.5%
C=CN(C(=O)N1CCN(c2cc3c(cc2F)c(=O)c(C(=O)O)cn3C2CC2)CC1)c1nc(-c2ccc(Cl)cc2)cs1	40.3%
COc1ccccc1/C=C/C(=O)Nc1ccc(F)cc1	95.7%
CC(C)c1ccc2c(c1)CC[C@H]1[C@](C)(C(=O)OCC#CCN3CCCC3)CCC[C@]21C	61.9%
COc1ccc2c(O)c(/C=C3\N=Nc4ncccc43)oc2c1C[C@@H]1CCNC[C@H]1F	-29.1% (active)
c1ccc2cc(Cn3cc(CSc4nc5ccccc5s4)nn3)ccc2c1	93.1%
COCC(=O)Oc1cc(-c2ccc(C)cc2C)c(OC(=O)COC)c(-c2ccc(C)cc2C)c1	43.4%
Cc1nc2ccccc2c(/C=C/c2ccc(F)cc2)c1C(=O)/C=C/c1ccccc1	29.8%
O=C1C=C(SCCO)C(=O)c2ccccc21	62.3%

— PubChem BioAssay (NCI)
